Our source for the Potency, max response and outcome values is PubChem BioAssay (NCATS).

Inconclusive results are not listed. Values without a mark were called inactive. The source made the active and inactive calls. Calls follow the shape of the dose curve; as a rule, active = well fitted inhibition curve with a large enough effect; inconclusive = small, poorly fitted or top-dose-only effect; inactive = flat fitted curve, though single readings scatter. *1 amine or outer side, *2 acyl side, *3 side chain or, on linkers, in order; H or OH if unused. Where a SMILES comes first, the peptide text is derived from it. [ ]: non-standard residue; d: D form. X4 = CC(C)=CCc1cc(C(O)C(N[*:1])C(=O)[*:2])ccc1O
% is scaled to controls: 0 for no effect and ±100 for the full control effect; potency is read from the fitted curve at half-maximal effect.

In this experiment the test system is HEK293. Put plainly: Cytotoxic Profiling of Annotated Libraries Using Quantitative High-Throughput Screening (AID 1296008). Also: nearly all actives have a fitted effect of over 60% in size. The following applies: Five cell lines viability, CellTiter-Glo ATP luminescence, 48-72 h; max response: active compounds read low. The method, boiled down:
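Compounds were pin-transferred onto cells and incubated 48 or 72 hr at 37 degree Celsius, 95% humidity. CellTiter-Glo was added, plates sat 10 min at room temperature, then ATP-coupled luminescence was imaged as the viability read-out.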
For `COc1ccc(C(=O)Nc2ncc(-c3ccc(C(=O)O)cc3)s2)cc1`, the Potency is 7.31 µM (active). Regarding `CC12CCC(OC3OC(CO)C(O)C(OC4OC(CO)C(O)C(O)C4O)C3O)CC1=CCC1C2CCC2(C)/C(=C3/COC(=O)C3)CCC12O` (centres undefined), the max response is 0.267%. On the same count and under the same terms, for `COc1c(/C=C/C(C)(C)O)ccc2c1C(=O)OCc1cc(C)cc(O)c1O2` the value was -114%; for `Cc1cc(C)c2c(N)c(C(=O)NCc3ccc(Cl)cc3)sc2n1`, -96.1%.

On to `COc1ncc(Nc2ncc([C@H](C)N3CCN(S(C)(=O)=O)CC3)cc2-c2nc(C)nc(N)n2)cc1F`, for which the Potency is 0.517 µM (active). As to `CC1(C)CCCC2(C)C1CC(=O)C13CC(CCC12)C(O)(CO)C3` (centres undefined), the max response was 0.204%. In the case of `COc1c2cc(c(O)c1OC)-c1cc(ccc1O)CCC(O)CCCC2` (centres undefined), the max response is 1.1%. On to `N#Cc1c(Oc2ccc(F)c(NC(=O)Cc3cccc(C(F)(F)F)c3)c2)ccc2nc(NC(=O)C3CC3)sc12`, for which the Potency is 1.3 µM (active).

Turning to `COc1cc(O)cc(C)c1C(=O)O[C@@H]1[C@H](O)[C@@H](CO)O[C@H]1n1ccc(=O)[nH]c1=O`, the Potency is 5.63 µM (active). For the compound `O=C(NCc1ccc(S(=O)(=O)c2cc(F)cc(F)c2)cc1)c1ccc2nccn2c1`, the Potency is 0.0052 µM (active).

For the compound `O=C(Nc1ccc(-c2ccncc2)cc1)N[C@H](CO)c1ccccc1`, the max response was -14.1%. As for `Oc1ccc2nc(CN3CCC(Cc4ccccc4F)CC3)[nH]c2c1`, the max response was -10.9%. On to `Cc1cc(-c2cc(O)ccc2Cl)cc2nnc(Nc3ccc(OCCN4CCCC4)cc3)nc12`, for which the Potency was 3.26 µM (active).

`Cn1cc(S(=O)(=O)c2ccc(Cl)cc2)c2cccc(N3CCNCC3)c21`: the Potency is 6.51 µM (active). In the case of `CCN(CC)CCN(Cc1ccc(-c2ccc(C(F)(F)F)cc2)cc1)C(=O)Cn1c(SCc2ccc(F)cc2)nc(=O)c2c1CCC2`, the Potency was 3.66 µM (active).

For `CC(C)=CCc1cc(C(O)C2NC(=O)CNC(=O)C(Cc3c[nH]c4ccccc34)NC(=O)C3CCCN3C(=O)CNC(=O)C(C(C)C)NC(=O)CNC2=O)ccc1O` (centres undefined) (cyclo(G[X4]GVGPW); configuration not given here), the max response is -8.38%. For `Cc1ccc(S(=O)(=O)n2ccc(-c3c(-c4ccc(Cl)cc4)noc3C)n2)cc1`, the Potency was 4.11 µM (active). Consider `NC(=O)c1cccc2cn(-c3ccc(C4CCCNC4)cc3)nc12` (centres undefined), for which the Potency was 7.31 µM (active).

For `CC(C)C(CO)Nc1nc(Nc2cc(N)cc(Cl)c2)c2ncn(C(C)C)c2n1` (centres undefined), the Potency was 16.4 µM (active). For the compound `COc1c(Nc2ncc(Cl)c(N[C@H]3[C@@H](C(N)=O)[C@@H]4C=C[C@H]3C4)n2)ccc2c1CC[C@@H](N1CCOCC1)CC2`, the Potency was 3.66 µM (active). With `CN(C)c1nc(NC2CCC(NC(=O)c3ccc(F)c(F)c3)CC2)nc2ccccc12` (centres undefined), the Potency was 16.4 µM (active). On to `COc1ncc(Nc2ncc([C@@H](C)N3CCN(S(C)(=O)=O)CC3)cc2-c2nc(C)nc(N)n2)cc1F`, for which the Potency was 0.259 µM (active). The same measure, in the same setting: for `Cc1cc(C)c(Nc2ccnc(Nc3ccc(C#N)cc3)n2)c(C)c1` the value was 5.17 µM (active). Regarding `CC1(C)C=CN2C(=O)C3=CCCN3C(=O)[C@@H]2C[C@@]12Nc1ccccc1C2=O`, the max response was -9.52%.

Turning to `Cc1nc(Nc2n[nH]c3c2CN(C(=O)NC(CN(C)C)c2ccccc2)C3(C)C)c2sccc2n1` (centres undefined), the Potency was 0.0146 µM (active). Same read-out and setting: for `COc1ccc(-c2ccc3c(N4CCOCC4)nc(N4CC(C)OC(C)C4)nc3n2)cc1CO` (centres undefined) the value was 1.16 µM (active); for `CC(O)c1cc(C(=O)N[C@@H](C)Cn2ccc(-c3ccc(C#N)c(Cl)c3)n2)n[nH]1` (some centres undefined), 18.4 µM (active). In the case of `COc1ccc([C@@]2(O)c3c(ccc(CC=C(C)C)c3O)NC(=O)[C@@H]2OC)cc1`, the compound was called inactive. Consider `O=C(c1cc2c(cc1F)OC(c1ccc(F)cc1)(c1ccc(Cl)cc1Cl)O2)N1CCOCC1` (centres undefined), for which the Potency is 11.6 µM (active). Turning to `COC(=O)c1c(C)cc(OC(=O)c2c(C)cc(OC)cc2OC)cc1O[C@@H]1O[C@H](CO)[C@@H](O)[C@H](O)[C@H]1O`, the max response was -0.971%. As for `CN=C(N)NCCCCC/C=C(/C)CC(C)C1OC(=O)C(C)C(O)/C=C/C(C)C(O)CC(O)C(C)C(O)CCC(C)C(O)CC2(O)OC(CC(OC(=O)CC(=O)O)CC(O)CC(O)C(C)C(O)/C(C)=C/CCC1C)CC(O)C2O` (centres undefined), the max response was -1.07%. As for `Cc1noc(-c2ccc(-c3ccc(CC(=O)O)cc3)cc2)c1NC(=O)O[C@H](C)c1ccccc1`, the max response was -14%. For `CCC(C)C(=O)OC1CC(O)C23C4OCC5(C(O)CC2C1(C)C(O)O4)C3C(=O)C(O)C1(C)C(O)(c2ccoc2)CC2OC251` (centres undefined), the Potency is 1.72 µM (active). `CC(=O)OC12COC1CC(O)C1(C)C(=O)C(O)C3=C(C)C(OC(=O)C(O)C(NC(=O)OC(C)(C)C)c4ccccc4)CC(O)(C(OC(=O)c4ccccc4)C21)C3(C)C` (centres undefined): the max response was -76.3%. Turning to `COc1cc2ncnc(Nc3ccc(F)c(Cl)c3)c2cc1NC(=O)/C=C/CN1CCCCC1`, the Potency was 7.31 µM (active). Still for that read-out and setting: for `CC1(C)CC(NC(=O)C(=O)Nc2ccc(Br)cc2)CC(C)(C)N1` the value was 4.11 µM (active). Regarding `Cc1cccc2c1NC(=O)C2(c1ccc(O)cc1)c1ccc(O)cc1`, the max response is -20.9%.

Take `CC1(C)CC(=O)C2=C(C1)NC(=S)NC2c1cccc(O)c1` (centres undefined): the Potency was 1.16 µM (active). As for `NC(=O)c1csc(C2OC(CO)C(O)C2O)n1` (centres undefined), the max response is -9.16%.
